Screening data: PubChem BioAssay, National Center for Advancing Translational Sciences (NCATS)
ELG1 DNA repair: inhibitors of ELG1-dependent DNA repair in HEK293T cells; HEK293T ELG1-luciferase reporter, luminescence, 16 h; DNA damage induced by 5-fluorouridine; Potency, µM (titrated, usually from 46.1 µM), most hits filed as inhibitors; actives 2.3% (n = 330,000); further: nearly all actives have a fitted effect of over 55% in size
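In this reporter screen, reduction of luminescence relative to DMSO vehicle indicated activity. Compounds and 5-fluorouridine were added together to 2,000 cells per well, incubated for 16 hr at 37 °C, then developed with ONE-Glo.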
HT1080NT lethal: kills 2HG-producing HT-1080-NT fibrosarcoma cells. actives 1.6% (n = 360,000). HT-1080-NT fibrosarcoma viability, CellTiter-Glo ATP luminescence, 48 h. Potency, µM (highest dose often 46.1 µM), usual class: cytotoxic;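 further: NT is the 2HG producing partner of a matched IDH1 knockdown line; nearly all actives have a fitted effect of over 55% in size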
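HT-1080-NT; 750 cells/well; 5% FBS RPMI; 48 h compound, 37 degrees C; CellTiter-Glo luminescence; curve fitting and curve-class assignment.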
IL1B secr inh: inflammasome signaling inhibition, IL-1 beta readout. THP-1 LPS/ATP IL-1B secretion, AlphaLISA, 16 h; stronger effect = lower value. activity change, % at 57.5 µM. actives 4.7% (n = 360,000). AID 743279; in the data active means activity change below about -50%; inconclusive means mostly about -30% to -49%
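Secreted IL-1B measured by AlphaLISA bead assay after 16 h compound exposure of THP-1 cells; compounds (final up to 57.5 uM) added 1 h before LPS (250 ng/mL) and ATP (1.25 mM) stimulation; lower signal means less secretion.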
HT1080 IDH1KD tx: HT-1080 IDH1 knockdown cell toxicity (counter line); Potency, µM (top dose mostly 46.1 µM), most hits filed as cytotoxic; actives 2% (n = 360,000); AID 686971; HT-1080 IDH1 knockdown viability, ATP luminescence, 48 h
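HT-1080-IDH1KD cells (IDH1 knocked down), 750/well in RPMI with 5% FBS, treated with compound 48 h at 37 degrees C. Viability by CellTiter-Glo luminescence, normalised to DMSO and no-cell wells; concentration-response curves classed.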
TDP1 cell noCPT: qHTS for Inhibitors of human tyrosyl-DNA phosphodiesterase 1 (TDP1): qHTS in cells in absence of CPT. DT40 Tdp1-/- hTDP1 cells, no CPT, ATP luminescence, 48 h. actives 15% (n = 420,000). Potency, µM (top dose mostly 46.2 µM), actives largely listed as inhibitors; further: nearly all actives have a fitted effect of over 55% in size
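Chicken DT40 Tdp1-/- cells stably complemented with human TDP1 were seeded at 400 cells/well with DMSO in place of 20 nM camptothecin. After compound pinning, cells grew at least 48 hr at 37 °C; viability read by CellTiter-Glo luminescence.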
TDP1 cell CPT: growth inhibition of DT40 Tdp1-/-;hTDP1 cells with camptothecin (screen for TDP1 inhibitors) | AID 686979 | Potency, µM (highest dose often 46.2 µM), hits mostly inhibitors | actives 12% (n = 420,000) | chicken DT40 Tdp1-/-;hTDP1 cells + 20 nM CPT, ATP luminescence, 48 h; further: nearly all actives have a fitted effect of over 55% in size
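Chicken DT40 Tdp1-/- cells stably complemented with human TDP1 were seeded at 400 cells/well in medium containing 20 nM camptothecin, exposed to pin-transferred compounds, and grown at 37 °C for at least 48 hr. Viability was read as ATP luminescence.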
Hits are given with their value; - = inactive; ? = inconclusive; . = no result given; [ ] = dose if it differs, or a comment. Only some compounds are listed: those with a hit (about 19% of all), similar ones and a draw of the others. Unless noted, the call rests on the fitted dose curve; in most records, active means well fitted curve in the direction sought with a large enough effect; inconclusive means small, poorly fitted or top-dose-only effect, or another doubt; inactive means no such curve, though single readings can be large; an effect the other way counts as inactive or inconclusive.

SMILES	ELG1 DNA repair	HT1080NT lethal	IL1B secr inh	HT1080 IDH1KD tx	TDP1 cell noCPT	TDP1 cell CPT
CN(C)c1ccc(C(CNC(=O)c2ccco2)N2CCCC2)cc1 (stereo unspecified)	?	-	-	-	-	-
Cc1ccc(-c2csc3ncnc(Sc4nnnn4-c4ccccc4)c23)cc1	.	.	.	.	5.6µM	7.1µM
CC1CCN(C(=O)Cn2cc(SCc3ccccc3)c3ccccc32)CC1	.	.	.	.	16.4µM	20.6µM
Cc1ccc(C(=O)ONC(=O)c2ccc(Cl)cc2)cc1[N+](=O)[O-]	-	-	?	-	?	?
O=C(NCC(c1cccnc1)N1CCN(c2ccc(F)cc2)CC1)c1ccc(F)cc1 (stereo unspecified)	?	-	-	-	16µM	?
Cc1csc(NC(=O)CSc2nc3[nH]c(=O)cc(O)c3s2)n1	.	5.8µM	-105.0	5.17µM	14.6µM	20.6µM
CCOC(=O)[C@]12CCC=C1N(Cc1ccco1)C(=O)[C@H](CC(=O)N1CCCCC1)C2	.	-	-	-	-	-
O=C(Nc1cccc(Cl)c1Cl)c1ccc2c(c1)N(Cc1cccc(Cl)c1)C(=O)c1ccccc1S2=O (stereo unspecified)	.	.	.	.	-	-
C[C@@H](C(=O)Nc1ccc2ccccc2c1)[C@@H]1C[C@@]1(C)[C@@H](NC(=O)OCc1ccccc1)c1ccccc1	-	-	-	-	16µM	?
COc1cccc(N(C(=O)c2snc(C(N)=O)c2N)C(C(=O)NCC2CCCO2)c2cccs2)c1 (stereo unspecified)	-	-	-	-	16.4µM	?
Cc1ccccc1N1CCN(c2ccccc2NC(=O)/C=C\C(=O)O)CC1	.	-	-	-	?	16µM
C=CCOc1ccccc1CN1CCCCCC1	-	-	-	-	-	-
Cc1cc(C)c2cc(CN(Cc3nnnn3C3CCCCC3)CC3CCCO3)c(=O)[nH]c2c1 (stereo unspecified)	-	?	-	?	13µM	?
COc1ccccc1C(=O)Nc1c(C(=O)NC(C)(C)C)oc2ccccc12	.	.	.	.	23µM	?
CCC(=O)c1ccc(N2CCOCC2)c(F)c1	.	-	-	-	-	-
Cc1ccc(Cn2nnnc2CN2CCC(c3nc4ccc(Cl)cc4[nH]3)CC2)cc1	23µM	-	-81	?	2.3µM	2.6µM
N#Cc1c(NC(=O)C2CCCO2)sc2c1CCCCCC2 (stereo unspecified)	?	-	-	-	-	-
CCOc1ccc(OCCOc2ncnc3ccccc23)cc1	?	-	-	-	?	?
CS(=O)(=O)N1CCC2(CCN(c3ccccn3)CC2)CC1	.	.	.	.	-	-
Cc1ccc(C(O)c2nc3ccccc3n2C)cc1 (stereo unspecified)	-	-	-	-	?	-
O=C(Nc1cccnc1)C1(F)C(F)(F)C(F)(F)C(F)(F)C(F)(F)C1(F)F	-	-	-67.3	-[9.24 µM]	?	?
C/C(=N\NC(=O)c1cc2ccccc2cc1O)c1ccc2c(c1)OCO2	-	-	-	-	-	-
COc1ccccc1/C=C\C=N\n1c(-c2ccc(Cl)cc2)n[nH]c1=S	-	-	-	-	?	?
CCOc1ccc(CCN2C(=O)C(=O)N([C@@H](CC(C)C)CN3CCC[C@@H]3CN3C(=O)C(=O)NC[C@@H]3Cc3ccccc3)C[C@@H]2Cc2ccc(O)cc2)cc1	.	-	-52	-	?	?
O=C1NN(CCO)C(=S)Nc2ccccc21	.	-	-	-	-	-
SMILES	ELG1 DNA repair	HT1080NT lethal	IL1B secr inh	HT1080 IDH1KD tx	TDP1 cell noCPT	TDP1 cell CPT
CCc1cccc(NC(=O)CCS(=O)(=O)c2cc3c4c(c2)CCN4C(=O)CC3)c1	.	.	.	.	-	-
COc1ccc(OC)c(CNC(=O)c2cc3cc4ccc(OC)cc4nc3o2)c1	.	.	.	.	-	-
CCOc1ccc(CSc2nc(C)cc(COC)c2C#N)cc1OCC	?	-	-	-	?	?
COc1ccc(Cl)cc1C(=O)NNC(=O)c1cccs1	?	-	-	-	-	?
COc1ccc(CN(Cc2ccco2)C(=O)COc2ccccc2OC)cc1	.	.	.	.	18µM	?
CCn1c(=O)cc(OCC(=O)N2CCN(c3cccc(C)c3C)CC2)c2ccccc21	.	.	.	.	7.3µM	9.2µM
O=C([C@@H]1CCCN1C1=NS(=O)(=O)c2ccccc21)N1CCN(c2ccccc2)CC1	.	-	-	-	-	-
COc1ccc(N(CC(=O)NC2CC3CCC2C3)S(=O)(=O)c2ccccc2)cc1OC (stereo unspecified)	-	-	-	-	-	-
CC(C)N1CCc2c(sc(NC(=O)c3ccc(S(=O)(=O)N4CCCCC4C)cc3)c2C(N)=O)C1 (stereo unspecified)	-	-	-	?	?	?
CCc1ccc(S(=O)(=O)N(C(=O)c2ccncc2)c2ccc3oc(C)c(C(=O)OC)c3c2)cc1	.	.	.	.	2.6µM	2.9µM
O=C(NCc1ccccc1)c1cc(C2CCCCN2S(=O)(=O)c2cccs2)on1 (stereo unspecified)	.	-	-	-	?	?
CCCn1nc2cc(C(=O)NCC34CC5CC(CC(C5)C3)C4)ccc2c1OCC	?	-	-	-	18µM	21µM
COCCn1c(C)cc(O)c(C(c2ccccc2OC)N2CCN(c3ccccc3)CC2)c1=O (stereo unspecified)	.	.	.	.	-	-
COCCn1c(=O)c(-c2ccc(F)cc2)nc2cncnc21	.	.	.	.	-	-
O=C(Cn1nc(N2CCN(c3ccccc3)CC2)ccc1=O)NCc1ccccc1F	.	.	.	.	?	-
Cc1ccc(NC(=O)Cn2c(=O)n(CCC(=O)NCc3ccccc3Cl)c(=O)c3ccccc32)c(C)c1	.	.	.	.	-	-
CC(C)CCN(Cc1ccco1)S(=O)(=O)c1csc(C(N)=O)c1	-	-	-	-	23µM	18µM
CCC(C)[C@H](NC(=O)N1CC(=O)Nc2ccccc21)C(=O)N[C@@H](C(=O)O)c1ccccc1 (stereo partly specified)	-	-	-	-	-	-
CCCNS(=O)(=O)c1cccc(C(=O)NNC(=O)c2cc(C)oc2C)c1	?	-	-	-	-	-
COC(=O)c1sccc1NC(=O)c1cccc(OC)c1	-	-	-	-	20.6µM	?
COc1ccc(-c2cn(-c3ccc(C)cc3)c(S(=O)(=O)CC(=O)Nc3ccc(F)cc3)n2)cc1	.	.	.	.	21µM	16µM
O=c1c(-c2cccs2)nc2ccccc2n1C(c1ccccn1)c1nc2ccccc2[nH]1 (stereo unspecified)	.	-	-	-	15µM	?
COCCn1nnnc1C(C(C)C)N(Cc1cccnc1)Cc1ccccc1Cl (stereo unspecified)	-	-	-	-	23.1µM	?
